Screening data (PubChem)
DT40 TDP1 no CPT – qHTS for Inhibitors of human tyrosyl-DNA phosphodiesterase 1 (TDP1): qHTS in cells in absence of CPT. Potency, µM (titrated, usually from 46.2 µM), inactives show top-dose activity change, negative = growth inhibition, hits mostly inhibitors. DT40 Tdp1-/- hTDP1 cells, no CPT, ATP luminescence, 48 h. AID 686978, 2013. actives 15% (n = 420,000); also: % is scaled to controls: 0 for no effect and ±100 for the full control effect; nearly all actives have a fitted effect of over 55% in size
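Growth of hTDP1-complemented DT40 Tdp1-knockout cells is measured by ATP luminescence after at least 48 hr compound exposure at 37 °C, with DMSO substituting for the 20 nM CPT used in the parallel screen.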
TDP1 block – qHTS Assay for Inhibitors of Tyrosyl-DNA Phosphodiesterase (TDP1). Tyrosyl-DNA phosphodiesterase 1 (Homo sapiens), Q9NUW8. recombinant TDP1, AlphaScreen DNA substrate cleavage. Potency, µM (titrated, usually from 130 µM), for inactives: top-dose activity change, negative = inhibition, hits mostly inhibitors. actives 0.28% (n = 350,000). AID 485290, 2010; also: % is scaled to controls: 0 for no effect and ±100 for the full control effect; nearly all actives have a fitted effect of over 40% in size
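AlphaScreen read-out: signal falls as enzyme removes the 3' tyrosine-FITC from a 5'-biotinylated DNA oligo (15 nM, 5 min, RT). Enzyme was E. coli-made recombinant Tdp1 at 1 nM, exposed to compound for 15 min beforehand; beads 10 ug/ml, 10 min.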
PLK1 PBD inh – qHTS for Inhibitors of PLK1-PDB (polo-like kinase 1 - polo-box domain): Primary Screen | Potency, µM, for inactives: max response, negative = inhibition, usual class: inhibitors | Serine/threonine-protein kinase PLK1 (Homo sapiens), P53350 | AID 720504, 2013 | Plk1 PBD binding of FITC phosphopeptide, fluorescence polarization | actives 2.8% (n = 360,000); also: series mostly up to about 57 µM; % is scaled to controls: 0 for no effect and ±100 for the full control effect; nearly all actives have a fitted effect of over 65% in size
GCN5L2 inh – qHTS Assay for Inhibitors of GCN5L2; Histone acetyltransferase KAT2A (Homo sapiens), Q92830; GCN5L2 HAT assay, ThioGlo1 CoA-SH fluorescence; actives 0.21% (n = 390,000); AID 504327, 2011; Potency, µM (doses to about 58.9 µM), for inactives: at the highest dose activity change, negative = inhibition, most hits filed as inhibitors; also: % is scaled to controls: 0 for no effect and ±100 for the full control effect
Target sequence (Q92830 whole entry, looked up): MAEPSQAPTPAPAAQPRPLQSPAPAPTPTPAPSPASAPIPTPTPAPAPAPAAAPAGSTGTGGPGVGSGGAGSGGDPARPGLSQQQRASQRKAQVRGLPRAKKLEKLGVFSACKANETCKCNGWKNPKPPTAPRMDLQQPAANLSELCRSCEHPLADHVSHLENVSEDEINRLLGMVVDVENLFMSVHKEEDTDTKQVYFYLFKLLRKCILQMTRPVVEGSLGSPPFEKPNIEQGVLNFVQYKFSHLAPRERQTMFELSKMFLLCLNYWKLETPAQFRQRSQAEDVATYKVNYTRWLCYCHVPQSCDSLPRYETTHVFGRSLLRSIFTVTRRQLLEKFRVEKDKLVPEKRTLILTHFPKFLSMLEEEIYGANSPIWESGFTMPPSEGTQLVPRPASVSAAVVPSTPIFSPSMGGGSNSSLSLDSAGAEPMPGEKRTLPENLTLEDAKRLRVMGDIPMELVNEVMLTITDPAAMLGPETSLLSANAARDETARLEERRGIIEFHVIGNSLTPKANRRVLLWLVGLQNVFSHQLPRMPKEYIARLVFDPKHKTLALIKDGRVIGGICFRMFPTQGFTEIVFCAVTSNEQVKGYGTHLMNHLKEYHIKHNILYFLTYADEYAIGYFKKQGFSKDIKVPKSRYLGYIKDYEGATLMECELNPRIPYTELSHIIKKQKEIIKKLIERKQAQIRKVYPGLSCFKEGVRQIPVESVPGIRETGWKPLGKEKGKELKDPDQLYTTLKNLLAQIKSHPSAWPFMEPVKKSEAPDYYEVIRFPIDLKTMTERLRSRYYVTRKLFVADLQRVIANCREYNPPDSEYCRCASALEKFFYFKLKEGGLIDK
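Enzyme at 20nM final was mixed with library compounds for 15 min at room temperature. Peptide H3(1-25) at 75uM, acetyl-CoA at 70uM and ThioGlo1 at 50uM were then added. Plates were read immediately and after 20 min (Ex340nm/Em540nm).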
VDR inhibitor – Inhibitors of the vitamin D receptor (VDR): qHTS. Vitamin D3 receptor (Homo sapiens), P11473. VDR-SRC2-3 peptide fluorescence polarization, 2 h. Potency, µM, inactives show max response, negative = inhibition, usual class: inhibitors. actives 0.93% (n = 400,000). AID 504847, 2011; also: % is scaled to controls: 0 for no effect and ±100 for the full control effect
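Signal is fluorescence polarization, reporting how far test compounds block the interaction of VDR with the SRC2-3 coregulator peptide after a 2 h room-temperature incubation.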
TDP1 cell CPT – qHTS for Inhibitors of human tyrosyl-DNA phosphodiesterase 1 (TDP1): qHTS in cells in presence of CPT; chicken DT40 Tdp1-/-;hTDP1 cells + 20 nM CPT, ATP luminescence, 48 h; Potency, µM (titrated, usually from 46.2 µM), inactives show at the highest dose activity change, negative = growth inhibition, most hits filed as inhibitors; actives 12% (n = 420,000); AID 686979, 2013; also: % is scaled to controls: 0 for no effect and ±100 for the full control effect; nearly all actives have a fitted effect of over 55% in size
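Cell growth measured by CellTiter-Glo luminescence after a minimum 48 h, 37 C compound exposure with 20 nM CPT in Tdp1-knockout DT40 cells stably expressing hTDP1, seeded 400/well; qHTS titration format.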
VDR inh confirm – qHTS for Inhibitors of the vitamin D receptor (VDR): Hit Validation in Primary Screen; shares compounds with VDR inhibitor; VDR-coactivator inhibition assay, qHTS confirmation; Potency, µM, hits mostly inhibitors; actives 89% (n = 840); AID 602199, 2012
VDR FP – qHTS for Inhibitors of the vitamin D receptor (VDR): Hit Validation using a Fluorescein Assay; shares compounds with VDR inhibitor; VDR-coactivator binding, fluorescein fluorescence polarization; Potency, µM (highest dose often 57.1 µM), inactives show at the top dose activity change, negative = inhibition, hits mostly inhibitors; actives 48% (n = 840); AID 602200, 2012
VDR bla reporter – qHTS for Inhibitors of the vitamin D receptor (VDR): Hit Validation using a Beta-Lactamase Assay; shares compounds with VDR inhibitor; VDR beta-lactamase reporter cells, FRET ratio; cells co-treated with VDR agonist LG190178; Potency, µM (top dose mostly 46.1 µM), for the others: at the top dose activity change, negative = inhibition, actives largely listed as inhibitors; actives 23% (n = 840); AID 602202, 2012; also: % is scaled to controls: 0 for no effect and ±100 for the full control effect
VDR viability – qHTS for Inhibitors of the vitamin D receptor (VDR): Hit Validation using a Cytotoxicity Assay | shares compounds with VDR inhibitor | cytotoxicity counter-screen, cell viability, qHTS | Potency, µM (highest dose often 48.3 µM), without a hit: at the top dose activity change, negative = cytotoxicity, usual class: cytotoxic | actives 18% (n = 840) | AID 602204, 2012;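 also: plate controls were DMSO for no effect and high-concentration cycloheximide for full effect; nearly all actives have a fitted effect of over 75% in size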
* marks the source's active call; other numbers are inactive results; ? = inconclusive; · = not tested or not shown. A selection: hits, their analogues and other compounds. The true share with any hit is near 18%. Calls follow the shape of the dose curve; as a rule, active = well fitted curve in the direction sought with a large enough effect; inconclusive = small, poorly fitted or top-dose-only effect, or another doubt; inactive = no such curve, though single readings can be large; an effect the other way counts as inactive or inconclusive. Potency is read from the fitted curve at half-maximal effect.

SMILES	DT40 TDP1 no CPT	TDP1 block	PLK1 PBD inh	GCN5L2 inh	VDR inhibitor	TDP1 cell CPT	VDR inh confirm	VDR FP	VDR bla reporter	VDR viability
O=C(CCS(=O)(=O)c1nc(-c2cccs2)cc(C(F)(F)F)n1)Nc1ccc(F)c(Cl)c1	9.2µM*	6%	·	-2%	22µM*	4.6µM*	3.2*	3.5µM*	?	?
Cc1ccc(C2=NOC(=O)/C2=C\c2ccccc2)cc1	?	·	3.4µM*	·	32µM*	?	7.5*	?	0%	30%
COc1ccc(CNS(=O)(=O)c2ccc(-n3cnnn3)c(C)c2)cc1	?	·	3%	-3%	6%	?	·	·	·	·
Nc1ccc(S(=O)(=O)N2CCCc3ccccc32)cc1	-26%	-1%	-3%	-12%	-21%	-9%	·	·	·	·
CCOC(=O)[C@]12CCCC=C1N(Cc1ccc(Cl)cc1Cl)C(=O)[C@H](CC(=O)N1CCCC1)C2	?	·	-1%	·	·	?	·	·	·	·
COc1ccc(-c2cc(=O)c3cc(OC)ccc3[nH]2)cc1	?	0%	10%	-2%	?	-27%	·	·	·	·
COc1ccc(N2CCN(C(=O)c3ccc(CSc4ccccc4)cc3)CC2)cc1	-26%	0%	-16%	-5%	-3%	-8%	·	·	·	·
COc1cc([N+](=O)[O-])ccc1-c1ccc(/C=C2\C(=O)ON=C2c2ccccc2)o1	9.2µM*	·	2.7µM*	·	?	12µM*	2.5*	1.8µM*	?	?
CC(C)c1nnc(NC(=O)CCS(=O)(=O)c2nc(-c3cccs3)cc(C(F)(F)F)n2)s1	4.1µM*	0%	?	-9%	22µM*	2.9µM*	9.5*	?	?	?
O=S(=O)(NCC(c1ccco1)N1CCN(c2ccccc2F)CC1)c1ccccc1 (stereo unspecified)	?	-3%	-7%	-10%	-2%	0%	·	·	·	·
CCOc1cc(/C=C2\C(=O)ON=C2c2ccccc2)cc(Br)c1O	?	·	?	1%	25µM*	?	3.8*	179%	?	-11%
COc1ccc(-n2c(SCC(=O)Nc3cc(C)on3)nc3c(c2=O)SC(C)C3)cc1 (stereo unspecified)	?	·	-19%	·	·	-2%	·	·	·	·
CN1CCC2(CC1)N=C(c1ccc(F)cc1)C(=S)N2C(=O)c1ccc(C(C)(C)C)cc1	5.8µM*	11%	24µM*	-2%	?	7.3µM*	?	?	?	?
O=C(CCS(=O)(=O)c1nc(-c2ccc3c(c2)OCO3)cc(C(F)(F)F)n1)Nc1ccc(Br)cc1	3.3µM*	3%	·	-12%	13µM*	4.1µM*	3.2*	3.5µM*	23µM*	?
COc1ccc(C2CC(=O)Nc3c2c(C)nn3-c2nc(C)cc(C)n2)c(OC)c1OC (stereo unspecified)	-22%	-4%	·	-4%	-8%	-16%	·	·	·	·
COc1ccc(-n2c(SCC(N)=O)nc3sc4c(c3c2=O)CCC4)cc1	-17%	-1%	-1%	-3%	-9%	-8%	·	·	·	·
Cc1ccc(Oc2c(C(N)=O)cc([N+](=O)[O-])cc2[N+](=O)[O-])cc1	5.2µM*	2%	21µM*	-3%	28µM*	5.8µM*	11*	13µM*	?	5.6µM*
COc1ccc(Cl)cc1NC(=O)CCS(=O)(=O)c1nc(-c2cccs2)cc(C(F)(F)F)n1	3.3µM*	6%	·	-6%	20µM*	4.6µM*	5*	3.5µM*	18µM*	?
O=C1ON=C(c2ccccc2)/C1=C/c1ccc(O)cc1	?	4%	1.7µM*	-29%	35µM*	23µM*	11*	?	?	?
CCN(CC)c1ccc(NC(=O)c2ccccc2)cc1S(=O)(=O)Nc1ccccc1OC	16µM*	0%	1.9µM*	-30%	?	?	3.2*	3.2µM*	1%	-11%
CN1CCN(C(c2ccc(Br)cc2)c2cc(Cl)c3cccnc3c2O)CC1 (stereo unspecified)	15µM*	10%	5.3µM*	-21%	?	16µM*	7.9*	3.2µM*	23µM*	?
Cc1c(Cc2ccc3c(c2)OCO3)sc(NC(=O)c2cccc3ccccc23)c1C(N)=O	?	3%	6µM*	-23%	?	?	10*	14µM*	?	-26%
O=C(c1cnn2c(C(F)F)cc(-c3ccccc3)nc12)N1CCOCC1	8%	5%	0%	0%	5%	-23%	·	·	·	·
COc1ccccc1N(CC(=O)NCCSCc1ccc(C)cc1)S(=O)(=O)c1ccccc1	?	2%	-11%	?	-8%	?	·	·	·	·
Cc1cc(C)nc(S/C=C/C(=O)c2ccccc2F)n1	3.7µM*	4%	4.7µM*	-11%	?	2.1µM*	2*	1.6µM*	16µM*	17µM*
